This note sets out measurements from PubChem BioAssay (NCI).

Compounds without any hit were thinned out: in the full panel of roughly 83,000, 20% have a hit.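 Step 1: grow cells in 96-well plates. Step 2: add test compound at a single concentration. Step 3: incubate 48 h. Step 4: record percent growth.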 Unmarked numbers belong to inactive results. Calls of active or inactive are those of the source. Rule for the calls: active = growth percent below 10; inactive = the rest.

Test systems include NCI-H23 lung; NCI-H226 lung; NCI-H322M lung; HOP-62 NSCLC; NCI-H460 lung; HOP-92 NSCLC; NCI-H522 lung; A549/ATCC NSCLC; 786-0 renal; DU-145 prostate; K-562 leukemia; MALME-3M melanoma; MDA-MB-231 breast; RXF 393 renal; SF-268 CNS; SF-295 CNS; SF-539 CNS; UACC-257 melanoma; M14 melanoma; COLO 205 colon.
What all share (assay): NCI-60 one-dose screen, 48 h (100 = growth as untreated, 0 = no growth, -100 = all killed)
Common to all, as to settings: 10 µM unless noted

As for `N#Cc1c(-c2cccs2)cc(-c2cnccn2)nc1SCC(=O)N/N=C/c1ccc(Cl)cc1`, the growth in the test on NCI-H23 lung is 100%; with NCI-H226 lung it was 98.1%; in the test with NCI-H322M lung, 99.3%; in the test on HOP-62 NSCLC, 99.1%; in the test with NCI-H460 lung, 103%; in the test with HOP-92 NSCLC, 89.4%. Moreover, the growth was 93.7% in the test on NCI-H522 lung; 94.6% in the test with A549/ATCC NSCLC; 93.9% in the test with 786-0 renal; 104% in the test with DU-145 prostate; 96.7% with K-562 leukemia; 115% in the test with MALME-3M melanoma. Further, the growth in the test on MDA-MB-231 breast was 94.9%; in the test with RXF 393 renal, 92.2%; with SF-268 CNS, 102%; in the test on SF-295 CNS it was 98.7%; in the test with SF-539 CNS, 100%; with UACC-257 melanoma it was 110%. Besides, the growth in the test with M14 melanoma is 111%.

In the case of `CC(C)C(/C=C/c1[nH]ncc1-c1cc(Cl)ccc1O)N1CCOCC1` (configuration not stated), the growth was 96.7% in the test with NCI-H23 lung; 85.2% in the test with NCI-H226 lung; 88.7% with NCI-H322M lung; 92.3% with HOP-62 NSCLC; 105% in the test with NCI-H460 lung; 88.4% in the test with HOP-92 NSCLC. Moreover, the growth in the test with A549/ATCC NSCLC is 96.7%; in the test with 786-0 renal, 101%; in the test on COLO 205 colon, 109%; in the test on DU-145 prostate, 100%; in the test on K-562 leukemia, 82.3%; in the test on MALME-3M melanoma it was 106%. The growth with MDA-MB-231 breast is 106%; in the test with RXF 393 renal, 88.3%; with SF-268 CNS, 88.5%; in the test on SF-295 CNS, 96%; with SF-539 CNS, 97.5%; with UACC-257 melanoma, 103%. Also, the growth in the test with M14 melanoma was 97.5%.

Regarding `CN1c2ccccc2Sc2cc(/C=N/Nc3ccnc4cc(Cl)ccc34)ccc21`, the growth with NCI-H23 lung was 91.6%; in the test with NCI-H226 lung it was 90.5%; in the test on NCI-H322M lung, 107%; in the test on HOP-62 NSCLC, 96.6%; in the test with NCI-H460 lung, 104%; in the test on HOP-92 NSCLC it was 82.1%. Moreover, the growth in the test with A549/ATCC NSCLC is 83.3%; in the test on 786-0 renal, 89.3%; in the test with COLO 205 colon, 101%; with DU-145 prostate it was 103%; with K-562 leukemia, -7.83% (active); in the test with MALME-3M melanoma, 94.7%. Further, the growth with MDA-MB-231 breast is 98.5%; in the test on RXF 393 renal, 82.2%; in the test on SF-268 CNS it was 99.4%; in the test on SF-295 CNS, 98.7%; in the test with SF-539 CNS, 103%; in the test on UACC-257 melanoma it was 96.3%. For the same molecule, the growth in the test with M14 melanoma was 92.7%.

For the molecule `COc1ccc([C@@H]2C(=O)N(c3cc(OC)c(OC)c(OC)c3)[C@H]2c2ccc(OC)c(O)c2)cc1`, the growth in the test with NCI-H23 lung was 28.9%; with NCI-H226 lung it was 60.2%; in the test with NCI-H322M lung, 42.7%; in the test with HOP-62 NSCLC, 31.3%; with NCI-H460 lung, 4.83% (active); in the test on HOP-92 NSCLC, 25.1%. Further, the growth in the test on A549/ATCC NSCLC was 29%; with 786-0 renal, 6.33% (active); in the test on COLO 205 colon it was -79.3% (active); in the test on DU-145 prostate, 10.9%; with K-562 leukemia, 12.7%; in the test with MALME-3M melanoma, 69.5%. Also, the growth in the test with MDA-MB-231 breast is 28.8%; with RXF 393 renal, 16.7%; in the test with SF-268 CNS it was 25.2%; with SF-295 CNS it was 17.9%; in the test on SF-539 CNS, 5.74% (active); in the test on UACC-257 melanoma, 56.6%. For the same molecule, in the test on M14 melanoma, the growth is 12.6%.

Consider `CCOC(=O)c1c(NC(=O)c2ccc(C(F)(F)F)cc2)sc2c3c(ccc12)OCN(C)C3`, for which the growth was 85.6% in the test with NCI-H23 lung; 97% in the test on NCI-H226 lung; 73.4% in the test on NCI-H322M lung; -53.2% (active) in the test with HOP-62 NSCLC; -17.8% (active) in the test on NCI-H460 lung; 14.5% with HOP-92 NSCLC. The growth in the test on NCI-H522 lung was -60.3% (active); in the test on A549/ATCC NSCLC it was -37.9% (active); with 786-0 renal, 30.8%; in the test on DU-145 prostate, 21.6%; in the test with K-562 leukemia, -28.3% (active); in the test with MALME-3M melanoma it was 72.6%. Also, the growth in the test on MDA-MB-231 breast is 10.9%; in the test with RXF 393 renal, -70% (active); in the test on SF-268 CNS, 63.6%; in the test with SF-295 CNS, 66.2%; with SF-539 CNS it was -73.1% (active); with UACC-257 melanoma, 71.6%. For the same molecule, the growth in the test with M14 melanoma was 30.1%.

`Cc1ccc(-c2nc(SCC(=O)c3ccccc3)nc(Nc3ccc(S(N)(=O)=O)cc3)c2C#N)cc1`: the growth in the test with NCI-H23 lung is 34.5%; with NCI-H226 lung, 71.4%; in the test with NCI-H322M lung, 99.5%; in the test on HOP-62 NSCLC, 26.2%; with NCI-H460 lung, 65.2%; in the test with HOP-92 NSCLC, 37.6%. The growth is 87.1% with NCI-H522 lung; 87.4% in the test on A549/ATCC NSCLC; 46.3% with 786-0 renal; 60.7% in the test with DU-145 prostate; 70.1% in the test on K-562 leukemia; 33.6% with MALME-3M melanoma. Further, the growth was 33% in the test on MDA-MB-231 breast; 51.7% in the test on RXF 393 renal; 76.7% in the test with SF-268 CNS; 36.7% in the test on SF-295 CNS; 18.3% in the test on SF-539 CNS; 97.4% in the test on UACC-257 melanoma. In addition, in the test on M14 melanoma, the growth was 36.7%.

As for `COC(=O)c1ccc(NC2=C(Cl)C(=O)c3nc(C)ccc3C2=O)cc1`, the growth in the test with NCI-H23 lung is 54.8%; with NCI-H226 lung, 81.3%; with NCI-H322M lung, 101%; with HOP-62 NSCLC, 96.8%; with NCI-H460 lung it was 92.3%; with HOP-92 NSCLC, 142%. Besides, the growth in the test on A549/ATCC NSCLC is 94.1%; in the test with 786-0 renal it was 85.7%; in the test on COLO 205 colon, 111%; in the test on DU-145 prostate it was 68.5%; with K-562 leukemia it was 7.53% (active); in the test with MALME-3M melanoma it was 74.7%. Besides, the growth in the test with MDA-MB-231 breast is 91.9%; in the test with RXF 393 renal, 89.7%; with SF-268 CNS it was 72.9%; in the test with SF-295 CNS, 61.3%; in the test on SF-539 CNS, 72.6%; with UACC-257 melanoma it was 78.1%. Besides, in the test on M14 melanoma, the growth was 59.9%.

Regarding `N#Cc1c(-c2ccc(F)cc2)cc(-c2c[nH]c3ccccc23)nc1-c1c[nH]c2ccccc12`, the growth in the test with NCI-H23 lung is 100%; in the test with NCI-H226 lung it was 94%; in the test with NCI-H322M lung it was 106%; in the test on HOP-62 NSCLC it was 101%; with NCI-H460 lung it was 104%; in the test on HOP-92 NSCLC it was 93.4%. In addition, the growth is 101% in the test on A549/ATCC NSCLC; 99.5% in the test with 786-0 renal; 113% in the test with COLO 205 colon; 106% in the test with DU-145 prostate; 105% in the test with K-562 leukemia; 102% in the test with MALME-3M melanoma. Moreover, the growth was 102% in the test with MDA-MB-231 breast; 112% in the test with RXF 393 renal; 101% in the test with SF-268 CNS; 103% with SF-295 CNS; 100% in the test with SF-539 CNS; 107% in the test with UACC-257 melanoma. The growth in the test on M14 melanoma was 97.4%.
